Where “and” joins values, the source holds several entries; their conditions need not be identical. Equal entries are not always repeated. Hit rate of the full screen: of about 420,000 compounds, about 75 (0.02%) were called active. Calls follow the shape of the dose curve; as a rule, active = well fitted activation curve with a large enough effect; inconclusive = small, poorly fitted or top-dose-only effect; inactive = no such curve, though single readings can be large or run the other way. Only a selection was taken, and actives are over-represented in it overall. The source holds several records for some structures; these can differ, active in one and inactive in another.
Assay: qHTS for Inducers of the Endoplasmic Reticulum Stress Response (ERSR) in Human Glioma: qHTS; also: nearly all actives have a fitted effect of over 35% in size; as to activation: % of control where 0% means no effect
Details: U87-MG GRP78 promoter luciferase reporter, 16 h; activation: active compounds read high
Text: Primary protein unfolding takes place for many diseases, including diabetes and hypoxia, , and triggers a reaction in the cells called ER stress response (ERSR). ). ERSR is designed as a repair mechanism, but ultimately leads to cell death via apoptosis if conditions triggering protein unfolding persist (1). The molecular clue to ERSR activation is the enhancement of the expression of key molecular chaperones, including the glucose regulated protein (GRP) 78. GRP78 is the main sensor for protein folding and the main actuator of the ERSR.
In a collaboration between the Southern Research Institute and the NIH Chemical Genomics Center, a cell based screen was developed that reliably uses GRP78 as a sensor to identify small molecules as inducers of ERSR. In resting conditions, GRP78 binds proteins and acts as a natural repressor. Once unfolded proteins are present in the ER, GRP78 releases some of the repressors and binds to the unfolded proteins. The release of the repressors executes the ERSR program. Using a human glioma cell line in a miniaturized, luminescent format, a high-throughput screen was developed to identify actuators of the ERSR.
(1) Soboloff, J. and S. A. Berger (2002). "Sustained ER Ca2+ depletion suppresses protein synthesis and induces activation-enhanced cell death in mast cells." J Biol Chem 277(16): 13812-20.
NIH Chemical Genomics Center [NCGC]
NIH Molecular Libraries Probe Centers Network [MLPCN]
Assay Submitter (PI): Maurizio Grimaldi, Southern Research Institute
Stable transfected human glioma cell line, U87-MG, are dispensed at density 1000 cells/well into Greiner white solid bottom 1536-well assay plates. Compounds are transferred via Kalypsys pin tool equipped with 1536-pin array (10nl slotted pins, V&P Scientific, San Diego, CA). The assay plates will be incubated for 16 hours and developed by adding appropriate quantities of the Promega Bright Glo reagent. The plates will be incubated at room temperature for 10 minutes prior to being transferred into a ViewLux high-throughput CCD imager (PerkinElmer), wherein end-point measurements of luminescence are acquired.
Potency is read from the fitted curve at half-maximal effect.

activation, inactive:
c1ccc(CN2CCN(Cc3ccc4c(c3)CN(Cc3c[nH]c5ccccc35)CCO4)CC2)nc1 -3.67%, CCC1(C2CCN(C(=O)c3cccc(F)c3F)CC2)NC(=O)N(CCc2scnc2C)C1=O (stereo unspecified) -1.9%, O=C(C[n+]1ccncc1)c1ccc2c(c1)CCCC2 -0.663%, Cc1cccc(CNc2ccnc(-c3cccnc3)n2)c1 6.2%, C[C@@H]1O[C@@H](OC[C@H]2O[C@@H](Oc3c(-c4cccc(O)c4O)oc4cc(O)cc(O)c4c3=O)[C@H](O)[C@@H](O)[C@@H]2O)[C@H](O)[C@H](O)[C@H]1O -4.32%, N[C@@H](C(=O)O)c1ccc(P(=O)(O)O)cc1 -4.34%, CC(=O)Nc1ccccc1-c1nc(CNC(=O)c2ccc(Cl)cc2)c(C)o1 -2.78%, C#C[C@]1(O)CC[C@H]2[C@@H]3CCC4=CC(=O)CC[C@@H]4[C@H]3CC[C@@]21CC 3.01% and -1.02%, Cc1cnc(-n2ncc(C(=O)N3CCN(C(C)C)CC3)c2-c2ccco2)nc1-c1ccc(F)cc1 -4.71%, CC(C)CN1CCc2nc(-c3ccccc3)c3c(c2C1)COC(C)C3 (stereo unspecified) -2.93%, Cc1cc2oc(=O)cc(-c3ccccc3)c2c(C)c1/C=C/c1ccc(F)cc1 -1.4%, O=S(O)S(=O)(=O)O -8.27%, CN1CCc2nc(-c3ccccc3)c(-c3ccccc3)cc2C1 -5.76%, O=C1OC(C(O)CO)C(O)=C1O (stereo unspecified) -2.25%, CCCC(=O)O[C@]1(C(=O)COC(=O)CC)CC[C@@H]2[C@@H]3CCC4=CC(=O)CC[C@]4(C)[C@H]3[C@@H](O)C[C@@]21C -2.74%, CC1=C(/C=C/C(C)=C/C=C/C(C)=C/C=C/C=C(C)/C=C/C=C(C)/C=C/C(=O)[C@]2(C)C[C@@H](O)CC2(C)C)C(C)(C)C[C@H](O)C1 -0.817%, CC(=O)c1ccc(F)c(-c2cc(C)cc3c2OC(CNC(=O)Cc2c[nH]c4ccccc24)C3)c1 (stereo unspecified) 0.07%, CCOC(=O)Cc1cccc(-c2cc(CCCCCCc3ccc(O[C@H]4O[C@H](COC(C)=O)[C@@H](OC(C)=O)[C@H](OC(C)=O)[C@@H]4OC(C)=O)c(-c4cccc(CC(=O)OCC)c4)c3)ccc2O[C@H]2O[C@H](COC(C)=O)[C@@H](OC(C)=O)[C@H](OC(C)=O)[C@@H]2OC(C)=O)c1 -3.38%, O=S(O)CNc1ccc(S(=O)(=O)c2ccc(NCS(=O)O)cc2)cc1 -4.53%, CO[C@@]12[C@@H](COC(N)=O)C3=C(C(=O)C(C)=C(N)C3=O)N1C[C@@H]1N[C@@H]12 -2.04%, COC(=O)[C@@H]1C[C@H](NC(=O)c2ccccc2C(F)(F)F)CN1Cc1cccc(O)c1 -4.69%, COc1ccc(CN(C)CCn2cc(C(=O)N3CCSCC3)nn2)cc1C -2.77%, CC(O)(COc1ccccc1)c1ccc2c(c1)CN(Cc1cn[nH]c1-c1ccc(F)cc1)CCO2 (stereo unspecified) -3.22%, CNCCCOc1cc2nc(N3CCCN(C)CC3)nc(NC3CCN(C)CC3)c2cc1OC -4.57%, COc1cc(C)c(CN2CCc3nnc(C(C)NC(=O)c4cccnc4)n3CC2)cc1C (stereo unspecified) -0.402%, COc1cc(=O)n2c(c1C(=O)N(C)Cc1nccs1)CCN(Cc1ccc(Cl)cc1)CC2 -5.15%, COc1cccc(CN2CCC3(CC2)c2ccccc2[C@@H](NC(=O)c2ccccc2OC)[C@@H]3O)c1 -2.93%, O=C(CN1Cc2ccccc2OC(c2ccccc2)C1)N1CCCCC1c1cccnc1 (stereo unspecified) 0.385%, CN1[C@H]2CC(OC(=O)[C@@H](CO)c3ccccc3)C[C@H]1[C@H]1O[C@H]12 (stereo partly specified) -4%, Cn1nccc1C(=O)NCC1CCC2(CCN(Cc3c(O)ccc4ccccc34)CC2)O1 (stereo unspecified) -1.48%, C=C1C(=CC=C2CCC[C@]3(C)[C@@H]([C@H](C)C=C[C@H](C)C(C)C)CC[C@@H]23)C[C@@H](O)C[C@@H]1O -0.319%, C(=Nc1ccc(/C=C/c2ccnc3ccccc23)cc1)Nc1ccc(/C=C/c2ccnc3ccccc23)cc1 -10.1%, CO[C@H]1COC(=O)[C@@H](OCc2ccccc2)/C=C\[C@H](C)[C@@H](OC)COC(=O)[C@H](OCc2ccccc2)/C=C\[C@@H]1C -0.0422%, COc1ccccc1-c1nc(NCc2cccs2)c2ccccc2n1 -5.15%, C=C(C)C1CC=C(CO)CC1 (stereo unspecified) -1.71%, CCS(=O)(=O)Nc1cc(C(=O)N2C[C@@H](C)O[C@@H](C)C2)c2c(c1)nc(-c1ccccc1)n2C -5.69%, O=C(c1cn(CC2CCCN(Cc3cc4ccccc4s3)C2)nn1)N1CCCC1 (stereo unspecified) -4.62%, Cc1cnc(C)c(-c2cc(F)c3c(c2)CC(CNC(=O)c2cccc(Cn4cccn4)c2)O3)n1 (stereo unspecified) -2.2%, C[C@]12CC[C@@H]3C(=CCc4cc(O)ccc43)[C@@H]1CCC2=O 2.61%, COCc1c(C(=O)NC2CCCCC2)cnn1-c1nccc(-c2ccccc2OC)n1 0.854%, C[C@@H]1CN(Cc2ccc3c(c2)CN(Cc2ccc(Oc4ncccn4)cc2)CCO3)C[C@H](C)O1 -2.33%, Fc1ccc(Cl)cc1-c1nc(Nc2ccncc2)c2nccnc2n1 -1.14%, FC(F)(F)c1cccc(-c2cn[nH]c2C2CCCN(Cc3cccn3-c3ccccn3)C2)c1 (stereo unspecified) -5.05%, COc1ccc(C2CC(=O)c3c(O)cc(OC4OC(COC5OC(C)C(O)C(O)C5O)C(O)C(O)C4O)cc3O2)cc1O (stereo unspecified) -4.13%, C[C@H]1C[C@H]2[C@@H]3CCC4=CC(=O)C=C[C@]4(C)[C@@H]3C(=O)C[C@]2(C)[C@@]1(O)C(=O)CO -3.39%

Potency, active:
C#C[C@]1(O)CC[C@H]2[C@@H]3CCC4=CC(=O)CC[C@@H]4[C@H]3CC[C@@]21CC 20 µM
